Results from PubChem BioAssay (EPA / NIEHS).
Some compounds were tested as several samples or in several runs, with calls that do not always agree. Active and inactive are the calls of the source. The calls were made as follows: active = hit-call score of the fitted dose curve at least 0.9, where 1 is the maximum; inactive = score below 0.9.

Experiments:
[1] = read-out: Thrombomodulin, THBD (gene 7056); assay: BSK_CASM3C_Thrombomodulin: BioMAP Diversity Plus: CASM3C Assay for Thrombomodulin Biomarker Activity (AID 2283051); settings: primary human coronary artery smooth muscle cells; actives raise or lower the signal;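 also: thrombomodulin protein level measured by ELISA 24 h after dosing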
[2] = read-out: Tissue Factor, F3 (gene 2152); assay: BSK_CASM3C_TissueFactor: BioMAP Diversity Plus: CASM3C Assay for Tissue Factor Biomarker Activity (AID 2283052); settings: primary human coronary artery smooth muscle cells; actives raise or lower the signal;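 also: cell surface tissue factor protein level read by ELISA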
[3] = read-out: Interferon-gamma inducible Protein 10 (IP10), CXCL10 (gene 3627); assay: BSK_hDFCGF_IP10: BioMAP Diversity Plus: hDFCGF Assay for Interferon-gamma inducible Protein 10 (IP10) Biomarker Activity (AID 2283053); settings: primary human foreskin fibroblasts; actives raise or lower the signal
How it was run: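 ELISA quantification of IP-10 after a 24 h chemical exposure of human dermal foreskin fibroblast primary cultures. Both increases and decreases versus DMSO fitted.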

[4] = read-out: Urokinase-type plasminogen activator receptor (uPAR), PLAUR (gene 5329); assay: BSK_CASM3C_uPAR: BioMAP Diversity Plus: CASM3C Assay for Urokinase-type plasminogen activator receptor (uPAR) Biomarker Activity (AID 2283054); settings: primary human coronary artery smooth muscle cells; actives raise or lower the signal;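 also: cell-surface uPAR protein level quantified by ELISA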
[5] = read-out: Vascular cell adhesion molecule 1 (VCAM1), VCAM1 (gene 7412); assay: BSK_CASM3C_VCAM1: BioMAP Diversity Plus: CASM3C Assay for Vascular cell adhesion molecule 1 (VCAM1) Biomarker Activity (AID 2283055); settings: primary human coronary artery smooth muscle cells; actives raise or lower the signal;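 also: VCAM-1 protein level quantified by ELISA on the cells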
[6] = read-out: Collagen III, COL3A1 (gene 1281); assay: BSK_hDFCGF_CollagenIII: BioMAP Diversity Plus: hDFCGF Assay for Collagen III Biomarker Activity (AID 2283056); settings: primary human foreskin fibroblasts; actives raise or lower the signal
How it was run: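 hDFCGF primary human dermal fibroblasts; 24 h chemical exposure; collagen III by ELISA; bidirectional curve fit vs DMSO baseline (gain or loss of signal).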

[7] = read-out: Epidermal growth factor receptor (EGFR), EGFR (gene 1956); assay: BSK_hDFCGF_EGFR: BioMAP Diversity Plus: hDFCGF Assay for Epidermal growth factor receptor (EGFR) Biomarker Activity (AID 2283057); settings: primary human foreskin fibroblasts; actives raise or lower the signal
How it was run: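 EGFR levels by ELISA in human dermal fibroblast cultures, 24 h post-treatment, fitted bidirectionally versus DMSO. Parallel wells stained with sulforhodamine B to detect overt cytotoxicity.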

[8] = read-out: Interleukin-8 (IL8), CXCL8 (gene 3576); assay: BSK_hDFCGF_IL8: BioMAP Diversity Plus: hDFCGF Assay for Interleukin-8 (IL8) Biomarker Activity (AID 2283058); settings: primary human foreskin fibroblasts; actives raise or lower the signal
How it was run: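 ELISA read-out of IL-8 from primary human foreskin fibroblast cultures taken 24 h after dosing; values are bidirectional fits relative to DMSO vehicle.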

[9] = BSK_hDFCGF_Proliferation: Cell Proliferation Assessment in the BioMAP Diversity Plus: hDFCGF Assay (AID 2283059); settings: primary human foreskin fibroblasts;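 also: curves fitted for both rise and fall of signal versus DMSO baseline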
How it was run: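 Sub-confluent human foreskin fibroblast cultures receive test chemical […]. Relative cell number is quantified by sulforhodamine B staining (0.1%, after 10% TCA fixation) at 560 nm, with bidirectional fitting referenced to DMSO.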

[10] = read-out: Macrophage colony-stimulating factor (MCSF), CSF1 (gene 1435); assay: BSK_hDFCGF_MCSF: BioMAP Diversity Plus: hDFCGF Assay for Macrophage colony-stimulating factor (MCSF) Biomarker Activity (AID 2283060); settings: primary human foreskin fibroblasts; actives raise or lower the signal
How it was run: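 ELISA read-out of M-CSF in human dermal foreskin fibroblast cultures, 24 h after chemical dosing; gain or loss of signal fitted bidirectionally relative to DMSO baseline.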

[11] = BSK_hDFCGF_SRB: Viability Assessment in the BioMAP Diversity Plus: hDFCGF Assay (AID 2283061); settings: primary human foreskin fibroblasts;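 also: cells exposed to compound for 24 h before the read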
How it was run: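 Primary human foreskin fibroblasts; 24 h post-dose; fixed 10% TCA, stained 0.1% SRB, A560 read; total protein as overt cytotoxicity measure; curves fit bidirectionally vs DMSO control.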

[12] = read-out: TIMP metallopeptidase inhibitor 1 (TIMP1), TIMP1 (gene 7076); assay: BSK_hDFCGF_TIMP1: BioMAP Diversity Plus: hDFCGF Assay for TIMP metallopeptidase inhibitor 1 (TIMP1) Biomarker Activity (AID 2283062); settings: primary human foreskin fibroblasts; actives raise or lower the signal
How it was run: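 ELISA readout of TIMP-1 from human dermal foreskin fibroblast cultures 24 h post-dosing. Curves were fitted in both directions against DMSO baseline, with SRB total-protein staining in parallel cultures as a cytotoxicity check.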

[13] = read-out: Monokine induced gamma interferon (MIG), CXCL9 (gene 4283); assay: BSK_hDFCGF_MIG: BioMAP Diversity Plus: hDFCGF Assay for Monokine induced gamma interferon (MIG) Biomarker Activity (AID 2283063); settings: primary human foreskin fibroblasts; actives raise or lower the signal
How it was run: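 Fibroblasts (human foreskin, primary) dosed, 24 h, MIG by ELISA; fit bidirectional vs DMSO.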

[14] = read-out: Matrix Metallopeptidase 1 (MMP1), MMP1 (gene 4312); assay: BSK_hDFCGF_MMP1: BioMAP Diversity Plus: hDFCGF Assay for Matrix Metallopeptidase 1 (MMP1) Biomarker Activity (AID 2283064); settings: primary human foreskin fibroblasts; actives raise or lower the signal
How it was run: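 MMP1 levels quantified by ELISA 24 h after dosing human dermal fibroblast cultures, with parallel SRB total-protein staining for overt cytotoxicity. Data fitted in both directions against DMSO baseline.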

[15] = read-out: Vascular cell adhesion molecule 1 (VCAM1), VCAM1 (gene 7412); assay: BSK_hDFCGF_VCAM1: BioMAP Diversity Plus: hDFCGF Assay for Vascular cell adhesion molecule 1 (VCAM1) Biomarker Activity (AID 2283065); settings: primary human foreskin fibroblasts; actives raise or lower the signal;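 as to AC50: VCAM-1 protein level quantified by ELISA after 24 h chemical exposure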
How it was run: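 ELISA read-out of VCAM-1 on human skin fibroblasts, 24 h post-dose; gain or loss of signal fitted bidirectionally against DMSO baseline.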

[16] = read-out: Plasminogen activator inhibitor-1 (PAI1), SERPINE1 (gene 5054); assay: BSK_hDFCGF_PAI1: BioMAP Diversity Plus: hDFCGF Assay for Plasminogen activator inhibitor-1 (PAI1) Biomarker Activity (AID 2283066); settings: primary human foreskin fibroblasts; actives raise or lower the signal
How it was run: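 PAI-1 levels in human dermal foreskin fibroblasts were quantified by ELISA 24 h after dosing, with gain or loss analysed against DMSO. Overt cytotoxicity was checked by sulforhodamine B total-protein staining in parallel cultures.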

[17] = read-out: Intercellular Adhesion Molecule 1 (ICAM1), ICAM1 (gene 3383); assay: BSK_KF3CT_ICAM1: BioMAP Diversity Plus: KF3CT Assay for Intercellular Adhesion Molecule 1 (ICAM1) Biomarker Activity (AID 2283067); settings: primary human keratinocytes with fibroblasts; actives raise or lower the signal
How it was run: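 ELISA readout of ICAM-1; KF3CT human skin co-culture (keratinocytes + foreskin fibroblasts), 24 h post-dose; gain/loss fit vs DMSO baseline.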

[18] = read-out: Interferon-gamma inducible Protein 10 (IP10), CXCL10 (gene 3627); assay: BSK_KF3CT_IP10: BioMAP Diversity Plus: KF3CT Assay for Interferon-gamma inducible Protein 10 (IP10) Biomarker Activity (AID 2283068); settings: primary human keratinocytes with fibroblasts; actives raise or lower the signal
How it was run: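 ELISA read-out of IP-10 after 24 h chemical dosing of human skin primary co-culture (keratinocytes, foreskin fibroblasts). Gain or loss of signal relative to DMSO, bidirectional curve fit.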

[19] = BSK_KF3CT_SRB: Viability Assessment in the BioMAP Diversity Plus: KF3CT Assay (AID 2283069); settings: primary human keratinocytes with fibroblasts;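 also: read 24 h after compound addition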
How it was run: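 Cytotoxicity was gauged by SRB staining (0.1% SRB, 10% TCA fixation, 560 nm) of parallel cultures at 24 h. The cells were primary human skin keratinocytes co-cultured with fibroblasts, and activity was fitted in both directions against DMSO.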

[20] = read-out: Interleukin-1 alpha (IL1a), IL1A (gene 3552); assay: BSK_KF3CT_IL1a: BioMAP Diversity Plus: KF3CT Assay for Interleukin-1 alpha (IL1a) Biomarker Activity (AID 2283070); settings: primary human keratinocytes with fibroblasts; actives raise or lower the signal
How it was run: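 IL-1a was detected by ELISA 24 h after chemical treatment of a co-culture of human skin keratinocytes and foreskin fibroblasts. Gain or loss of signal was fitted against the DMSO baseline.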

Measured: AC50

CCOP(=S)(OCC)Oc1nc(Cl)c(Cl)cc1Cl
active: [1] 26.9 µM | [3] 20 µM | [6] 9.2 µM | [9] 14.9 µM | [10] 11.9 µM | [14] 4.93 µM | [15] 7.1 µM | [16] 13.3 µM
inactive: all other assays above

CCSC(C)CC1CC(=O)C(C(CC)=NOC/C=C/Cl)=C(O)C1 (centres undefined)
inactive: all assays above

CCC(C)(C)c1ccc(O)c(C(C)(C)CC)c1
inactive: [7]
active: [1] 33.8 µM | [2] 11.4 µM | [3] 6.49 µM | [4] 31.4 µM | [5] 12.2 µM | [6] 7.28 µM | [8] 10.4 µM | [9] 9.6 µM | [10] 8.2 µM | [11] 11.3 µM | [12] 8.53 µM | [13] 8.09 µM | [14] 10.7 µM | [15] 9.33 µM | [16] 7.87 µM | [17] 11.7 µM | [18] 9.69 µM | [19] 7.84 µM | [20] 9.89 µM

Cc1ccccc1N
inactive: all assays above

CC(C)(C)c1cc(O)ccc1O
active: [1] 14.7 µM | [2] 11.2 µM | [3] 4.87 µM | [5] 23.7 µM | [6] 5.6 µM | [7] 5.78 µM | [8] 9.21 µM | [9] 0.472 µM | [10] 5.23 µM | [11] 4.07 µM | [12] 4.45 µM | [13] 4.42 µM | [14] 6.21 µM | [15] 3.31 µM | [16] 5.24 µM | [17] 30.8 µM | [18] 30.1 µM | [19] 29.9 µM | [20] 28.3 µM
inactive: [4]

O=C(O)C(Cl)(Cl)Cl
inactive: all assays above

CCCCCCCCC(=O)NCc1ccc(O)c(OC)c1
active: [4] 20 µM | [6] 25.6 µM | [16] 0.155 µM
inactive: all other assays above

CC(C)CCCCCCOC(=O)c1ccccc1C(=O)OCCCCCCC(C)C
active: [2] 0.0332 µM | [20] 1.58 µM
inactive: all other assays above

COc1cc(OC)nc(NC(=O)NS(=O)(=O)c2ncccc2C(=O)N(C)C)n1
inactive: all assays above

ClC(Cl)=C(Cl)C(Cl)=C(Cl)Cl
inactive: [2] | [3] | [4] | [7] | [8] | [10] | [11] | [13] | [15]
active: [1] 0.0235 µM | [5] 20 µM | [6] 20 µM | [9] 29.4 µM | [12] 20 µM | [14] 32 µM | [16] 0.435 µM | [17] 32.4 µM | [18] 36.3 µM | [19] 34.1 µM | [20] 20 µM

O=C(O)CCC(F)(C(F)(F)F)C(F)(F)F
active: [3] 1.93 µM | [5] 0.25 µM | [10] 5.95 µM | [15] 7.04 µM
inactive: [1] | [2] | [3] | [4] | [5] | [6] | [7] | [8] | [9] | [10] | [11] | [12] | [13] | [14] | [15] | [16] | [17] | [18] | [19] | [20]
